Data as given in PubChem BioAssay (NCI).
This is part of a sample that, as a whole, favours compounds with a hit. Of some 83,000 tested, about 20% had one in any assay.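 Negative percent growth values reflect cell death: -40 means 40% of the cells present at the start died, and -100 means all died.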 Calls of active or inactive are those of the source.

System: MOLT-4 leukemia
Assay: NCI-60 one-dose screen, 48 h (100 = growth as untreated, 0 = no growth, -100 = all killed)
Details: 10 µM unless noted
Experimental: Growth inhibition of the MOLT-4 human tumor cell line is measured as a screen for anti-cancer activity. Cells are grown in 96 well plates and exposed to the test compound for 48 hours. Compounds are tested at a single concentration, which is 10^-5 M for most compounds. The reported endpoint is percent growth (GI% or GIPRCNT), where numbers from 0 - 100% represent growth inhibition, and numbers from -100% - 0 represent cell death. For example, a value of 40 represents 60% growth inhibition. A value of 0 means no net growth occurred over the course of the experiment. A value of -40 indicates 40% of cells at the beginning of the experiment died by the end of the experiment. A value of -100 means all cells are dead at the end of the experiment.
NCI-60 Human Tumor Cell Lines Screen was performed using the standard one-dose NCI protocol, which is described in more detail at https://dtp.cancer.gov/discovery_development/nci-60/default.htm.
Compounds with GIPRCNT values below 10 were considered active. Activity score was based on GIPRCNT using the following formula: […]
Score is 0 for GIPRCNT values of 100 or above, 50 for GIPRCNT values of 0, and 100 for GIPRCNT values of -100.

SMILES | growth
COc1ccc(-c2nn(-c3ccccc3)cc2/C=C2\SC(=S)N(CCc3ccc(O)cc3)C2=O)cc1 | 68.3% (inactive)
CC(C)(C)c1ccc(S(=O)(=O)O)s1 | 76.1% (inactive)
O=C(CCc1nnc(Cn2cncn2)o1)c1nc2ccccc2[nH]1 | 92.4% (inactive)
CSc1ncc2ncn(C3OC(CO)C(O)C3O)c2n1 (stereo not given) | 109% (inactive)
O=C(Nc1ccc(OCc2nnc(-c3ccccc3)o2)c(F)c1)Nc1ccc(Cl)c(C(F)(F)F)c1 | 13.7% (inactive)
O=C(c1ccccc1)c1ccco1 | 91.7% (inactive)
CC(=O)NC1(C(=O)O)CCCC1 | 109% (inactive)
O=C(/C(=N/O)S(=O)(=O)c1ccccc1)c1cccs1 | 104% (inactive)
COc1ccc(-c2cn(-c3ccccc3)c(-c3ccccc3)n2)cc1OC | 77% (inactive)
CCN1C[C@@H](C)n2c(c(O)c3c(=O)n(Cc4ccc(F)c(Cl)c4)nc(C(=O)NC)c32)C1=O | 21.6% (inactive)
CC(c1ccccn1)C(C)(O)C(C)c1ccccn1 (stereo not given) | 65.1% (inactive)
Cc1c(N(C)CS(=O)(=O)O)c(=O)n(-c2ccccc2)n1C | 83% (inactive)
COc1ccc(C2CC(c3ccc(OC)c(OC)c3)=NN2C(=O)c2cc(OC)c(OC)c(OC)c2)c(OC)c1 (stereo not given) | 106% (inactive)
CCCC[N+](CCCC)=c1ccc2nc3c(C)cc(N(CC)CC)cc3sc-2c1 | -20.1% (active)
CN(C)c1ccc2c(c1)/C(=N/O)c1ccccc1-2 | 81.2% (inactive)
Nc1ccc(C2=NN(c3ccccc3)C(c3ccc(Cl)cc3)C2)cc1 (stereo not given) | 62.4% (inactive)
COc1ccc(-c2c(N)noc2-c2cc(OC)c3c(c2)OCCO3)cc1 | 10.3% (inactive)
CC(c1cc(Cl)ccc1O)c1cc(Cl)ccc1O | 52.1% (inactive)
CCCCn1c(Cc2ccc(Cl)cc2)nc2cc(OC)c(OC)cc2c1=O | -48.7% (active)
O=C1C(=O)c2ccc(Br)cc2-c2cc(Br)ccc21 | -31.4% (active)

SMILES | growth
O=c1[nH]c(=O)n(C2CC(O)C(CO)O2)cc1C(F)(F)F (stereo not given) | 31.8% (inactive)
CCOC(=O)c1c2c(c(C)n1Cc1ccc(OC)cc1)-c1nc(N)ncc1CC2 | 93.6% (inactive)
Cc1[nH]n(C(N)=S)c(=O)c1N=Nc1ccc(F)c(Cl)c1 | 76.9% (inactive)
CCC1=C(c2ccc(OC)cc2)C(C)(C)Oc2c1ccc(O)c2CN1CCCC1 | 14.3% (inactive)
Cn1c(=O)c2c(nc(Br)n2CCC(=O)Nc2ccc(F)cc2)n(C)c1=O | 95.9% (inactive)
c1cncc(CNc2ccccc2-c2nnc(Nc3ccc4c(c3)OCO4)o2)c1 | 18.6% (inactive)
COc1cc(/C=C/C(=O)c2ccc(F)cc2)ccc1OCCCCCOc1cc2c(cc1OC)C(=O)N1CCCC1C=N2 (stereo not given) | -28.9% (active)
N#Cc1c2ccccc2c2n1-c1ccccc1OC(c1ccccc1)C2=O (stereo not given) | 56.4% (inactive)
COc1ccc(COC(C)=O)cc1 | 107% (inactive)
CCC1=C(c2ccc(OC)cc2)C(C)(C)Oc2cc(O)c(CN3CCCC3)cc21 | 66.3% (inactive)
CC(C)COCC(CN(Cc1ccccc1)c1ccccc1)N1CCCC1 (stereo not given) | 28.8% (inactive)
O=C(Nc1ccc(Cl)cc1Cl)Nc1ccc(-c2cccnc2)cc1N1CCC(CO)CC1 | -0.573% (active)
CC(C)[C@H]1CC[C@H]2[C@@H](CC[C@H]3[C@](C)(CN)CCC[C@]23C)C1 | 37.2% (inactive)
CO[C@H]1/C=C/O[C@@]2(C)Oc3c(C)c(O)c4c(O)c(c(/C=N/N5C(C)CN(Cc6ccccc6)CC5C)c(O)c4c3C2=O)NC(=O)/C(C)=C\C=C\[C@H](C)[C@H](O)[C@@H](C)[C@@H](O)[C@@H](C)[C@H](OC(C)=O)[C@@H]1C (stereo not given in full) | 217% (inactive)
O=C(/C=C/c1cccnc1)/C=C/c1cccnc1 | -22.8% (active)
Oc1ccc(Cc2ccc(O)c(C3CC(c4ccc(Cl)cc4)=NN3)c2)cc1C1CC(c2ccc(Cl)cc2)=NN1 (stereo not given) | -5.34% (active)
COc1cc(C(=O)/C=C/c2cccnc2Nc2ccccc2)cc(OC)c1OC | -1.45% (active)
Cn1c(=O)c2nc(SCc3ccccc3)n(C)c2n(C)c1=O | 106% (inactive)
OC(Cc1cccnc1)c1ccccc1 (stereo not given) | 94.3% (inactive)
Cn1cnc([N+](=O)[O-])c1S(=O)(=O)Oc1ccc(Cl)cc1 | -0.321% (active)
